Screens as filed in PubChem.
Only some compounds are listed: those with a hit (about 1.6% of all), similar ones and a draw of the others.
ugtP null kill: kills S. aureus RN4220 lacking UgtP. growth inhibition, % (test concentration not listed). AID 1259309. hit rate 0.54% among 330,000. S. aureus RN4220 ugtP deletion, OD600 growth, 16 h; in the data active = growth inhibition above about 68%;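 note: plate controls were untreated wells for no effect and antibiotic for full effect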
RN4220 kill: kills Staphylococcus aureus RN4220; S. aureus RN4220 growth, OD600, 16 h; inhibition, % (no concentration beside the values); hit rate 0.33% among 330,000; AID 1259311; in the data active = inhibition above about 85%;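 note: plate controls were untreated cells for no effect and reference antibiotic for full effect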
PfHsp40 yeast: rescue of PfHsp40-mediated yeast toxicity; S. cerevisiae expressing PfHsp40, growth rescue, ATP luminescence; growth rescue, % at 12.5 µM; hit rate 0.68% among 340,000; AID 504582; in the data active = growth rescue above about 28%, passing the limit was not always enough;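 note: yeast W303a lacking pdr1 and pdr3 grown in galactose medium; growth measured after three days at 30 °C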
CCHFV vOTU inh: CCHFV vOTU protease inhibition; Pep-AMC fluorescence; hit rate 0.55% among 370,000; AID 651958; inhibition, % at 11.5 µM; in the data active = inhibition above about 30%; note: 0% = vehicle wells with enzyme and 100% = no enzyme wells
BJeLR viability: BJeLR cell viability loss | inhibition, % (test concentration not listed) | BJeLR (HRASV12) viability, CellTiter-Glo ATP luminescence, 48 h | hit rate 0.17% among 300,000; in the data active = inhibition above about 50%
Active calls of the source: *; . = no result given.

SMILES	ugtP null kill	RN4220 kill	PfHsp40 yeast	CCHFV vOTU inh	BJeLR viability
O=C(CCCCCN1C(=O)C2C3C=CC(C3)C2C1=O)Nc1ccc(Cl)cc1 (stereo not drawn)	.	.	.	0.6	.
O=C(O)c1ccccc1Nc1ccc([N+](=O)[O-])cc1C(=O)O	.	.	0.2	-7.7	1.0
CC1SCC(=NOCc2c(Cl)cccc2Cl)CS1 (stereo not drawn)	49.5	3.8	59.1*	-12.2	-8.1
Cc1ccc(C(=O)Nc2nnc(CC(=O)NN=Cc3ccc(O)c(O)c3)s2)cc1	0.8	2.1	.	.	.
CCOC(=O)c1ccc(NC(=O)CC2Sc3ncnn3C2=O)cc1 (stereo not drawn)	16.1	12.4	41.5*	-7.4	-11.5
CCOC(=O)N1CCN(C(=O)c2ccc3c(=O)n(Cc4ccccc4OC)c(=S)[nH]c3c2)CC1	9.1	3.6	28.7*	-1.5	-14.2
COC(=O)c1ccc(-n2c(C)ccc2-c2ccccc2)cc1	97.1*	-0.5	0.9	-10.7	9.0
O=[N+]([O-])c1ccc(C=NNc2nc(N3CCCCC3)nc(N3CCCCC3)n2)o1	4.4	12.7	.	.	.
c1ccc(C[n+]2c(-c3ccccc3)csc2Nc2ccccc2)cc1	85.2*	-9.7	-1.0	-0.6	10.6
CCCCC(=O)NC(c1ccc(N(CC)CC)cc1)c1ccc2cccnc2c1O (stereo not drawn)	.	.	128.9*	1.8	48.1
O=S1(=O)CCOC2Cc3ccccc3C2N1Cc1cccc(C(F)(F)F)c1 (stereo not drawn)	-0.6	9.8	.	.	.
COc1ccc(/C=C2/Sc3ccc(C(=O)N4CCc5ccccc5C4)cc3NC2=O)cc1	-7.6	3.8	47.5*	-10.0	-5.9
CCc1ccc2c(c1)C(C)=CC(C)(C)N2	-11.1	-10.6	-0.7	3.0	5.6
Cc1c(C(=O)Nc2ccc(S(=O)(=O)Nc3ncccn3)cc2)oc2ccccc12	-2.9	-0.1	-1.6	10.8	.
O=S1(=O)C=C(Sc2nc3ccccc3s2)c2ccccc21	90.6*	54.1	.	.	55.6*
NC(=O)c1cc([N+](=O)[O-])ccc1Nc1ccccc1	-1.7	0.3	48.3*	7.4	.
COC(=O)C(Cc1ccccc1)NC(=O)N1CC(C)OC(C)C1 (stereo not drawn)	-6.9	-1.2	.	.	.
CC(=O)c1cccc(NC(=O)/C=C/c2ccc([N+](=O)[O-])s2)c1	16.3	33.0	-0.2	4.9	63.2*
CCN(CC)c1ccc(/C=N/NC(=O)c2cccc(S(=O)(=O)N3CCOCC3)c2)c(O)c1	.	.	230.9*	7.7	53.6*
CON/C=C(\C=Nc1ccc(F)cc1)c1ncc(C(F)(F)F)cc1Cl	91.8*	-3.1	1.6	1.0	-2.6
C=CCN1C(=O)C(Cc2ccc(Br)cc2)SC1=NN=Cc1ccco1 (stereo not drawn)	5.1	5.8	.	.	.
O=C(O)Cn1cc(C=C2SC(=O)N(CC(=O)N3CCCCCC3)C2=O)c2ccccc21	-2.2	-2.9	.	.	.
COc1ccc(OC)c2c1C(=O)c1ccccc1C2=O	15.9	1.3	.	28.2	-8.3
CC(CSc1ccc(Br)cc1)CN1CCC(C(C)(C)C)CCC1=O (stereo not drawn)	-16.3	0.0	.	.	.
CCCCOCCCNC(=O)C[C@H]1C[C@@]2(C(=O)OC)C(=C[C@H](C(C)C)O[C@@H]2C2CC2)N(Cc2ccco2)C1=O	.	.	.	10.2	.
SMILES	ugtP null kill	RN4220 kill	PfHsp40 yeast	CCHFV vOTU inh	BJeLR viability
O=Nc1c(O)n(Cc2ccc(Cl)cc2Cl)c2ccccc12	-17.7	0.5	90.0*	10.9	1.8
CCN1C(=O)N[C@@H](c2ccccc2)[C@@H](C(=O)OC)[C@H]1C	.	.	33.4*	-11.1	-0.9
COC(=O)c1cccc(NC(=S)Nc2ccc(Cl)c(Cl)c2)c1	89.7*	100.0*	-1.6	7.7	1.7
COc1c(N2CCN(C(=S)NC3CC4CCC3C4)C(C)C2)c(F)cc2c(=O)c(C(=O)O)cn(C3CC3)c12 (stereo not drawn)	100.1*	100.4*	-0.2	-2.3	-5.6
O=C(NCCCN1CCOCC1)c1cccc(NC(=O)c2ccccc2)c1	.	.	122.2*	-13.6	-18.3
CC1CCCCC1NC(=O)C(C#N)=Cc1ccc(F)c(F)c1 (stereo not drawn)	-3.2	5.9	.	.	.
O=C(O)c1ccc2c(c1)C1C=CCC1C(c1cc3c(cc1Br)OCO3)N2 (stereo not drawn)	12.5	7.7	65.3*	8.5	3.8
CCCCC(=O)OCc1c(-c2cccc(OC)c2)ncc2ccccc12	85.8*	7.0	2.4	18.3	.
Cc1cc(C(=O)N/N=C/c2c(C)[nH]n(-c3ccccc3)c2=O)n[nH]1	.	.	-0.3	16.6	4.0
CC(CC(=O)NCCN1CCOCC1)=NNC(=O)c1ccncc1	3.4	0.5	.	.	.
O=C(NN=Cc1cccnc1)c1cc(C2CC2)nc2ccccc12	8.7	0.3	.	.	.
CCCCCCCC/C=C\CCCCCCCC(=O)NCCO	.	.	67.1*	4.5	.
C=CCn1c(SCn2nnc3ccccc3c2=O)nnc1-c1ccc(F)cc1	1.9	4.8	-1.2	10.8	-17.0
C/C(C=Nn1c(C2CCCCC2)n[nH]c1=S)=C\c1ccccc1	17.0	10.3	.	.	.
CCOC(=O)c1cc2c(ccn2C)n1CC(=O)N(Cc1ccccc1)c1ccc(F)cc1	-4.1	3.4	-0.5	7.7	7.2
O=C(NN=Cc1cc(Br)ccc1O)c1ccccc1Cl	9.9	6.6	.	.	.
Cn1cc(C(=O)OCC(=O)NC2(C#N)CCCC2)c2ccccc21	1.2	5.0	65.7*	-0.7	.
Cc1ccc(NS(=O)(=O)c2ccc(-c3cnc(C4CC4)o3)cc2)cc1	-11.0	7.9	0.2	11.0	1.0
COc1cccc2cc(C(N)=O)c(=NNC(=O)COc3ccc(Cl)cc3)oc12	-0.1	3.8	.	.	.
COc1ccc(NC(=O)CCNC(=O)Cn2cnc3ccccc3c2=O)cc1OC	13.9	-1.0	0.5	-2.5	-4.4
O=C(N/N=C/c1ccccc1Cl)c1[nH]c2ccc(Br)cc2c1-c1ccccc1	.	.	3.3	-10.1	60.5*
CC(=O)Nc1ccc2[nH]c3ccccc3c2c1	-6.1	-2.1	0.8	-12.1	-1.9
COc1cccc(CNC(=O)C2CCCN(S(=O)(=O)c3cccc4nonc34)C2)c1 (stereo not drawn)	-2.4	1.6	38.1*	-1.3	-6.3
CCOC(=O)C1CCN(C2=C(NS(=O)(=O)c3ccc(Cl)cc3)C(=O)c3ccccc3C2=O)CC1	-6.8	25.0	-0.3	4.4	6.6
CCCCC(NC(=O)Cc1c(C)c2cc3c(-c4ccccc4)coc3c(C)c2oc1=O)C(=O)O (stereo not drawn)	99.5*	98.5*	-0.4	24.7	-7.3
Cc1oc2ccc(OC(=O)N(C)C)cc2c1C(=O)OC(C)C	11.4	7.6	159.8*	-1.9	5.4
COCc1cc(C)nc(OCC(=O)NN=Cc2ccc(OC)c(OC)c2)c1C#N	9.0	2.8	.	.	.
COC(=O)c1ccc(C=NN2CCN(Cc3ccccc3)CC2)cc1	1.0	1.1	.	.	.
O=C(NN=Cc1ccc(Br)s1)c1ccccn1	-6.0	5.2	.	.	.
